Test results reported in PubChem BioAssay (NCATS).
“And” between values parts separate entries of the source, which are not always exact repeats. Equal entries are not always repeated. Unmarked numbers belong to inactive results. The call rests on the fitted dose curve; in most records, active means well fitted curve in the direction sought with a large enough effect; inconclusive means small, poorly fitted or top-dose-only effect, or another doubt; inactive means no such curve, though single readings can be large; an effect the other way counts as inactive or inconclusive. Inconclusive results are not listed.

Test: qHTS Assay for Identifying Gametocytocidal Compounds (AID 743244);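 further: on the % scale 0 is the no-effect control and ±100 the full control effect; actives lower the fluorescent signal which means gametocytes are killed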
Settings: P. falciparum 3D7 stage III-V gametocytes, alamarBlue, 72 h; max response: hits give low values
Method in brief: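 A resazurin-based viability read-out was applied to mature P. falciparum gametocytes: 72 h compound treatment, then 24 h dye incubation, with falling fluorescence signalling gametocytocidal effect.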

Compound	max response
CC(=O)O[C@H]1C[C@@H]2CC[C@@H]3[C@H](CC[C@@]4(C)[C@H]3C[C@H]([N+]3(C)CCCCC3)[C@@H]4OC(C)=O)[C@@]2(C)C[C@@H]1[N+]1(C)CCCCC1	-9.72% and 10.5%
CC1(C)CCC(NC(=O)[C@@H](N)CCC(=O)O)CC1	-7.5% and 17.9%
NC(=O)c1cc[n+](CC2=C(C(=O)[O-])N3C(=O)[C@@H](NC(=O)Cc4cccs4)[C@H]3SC2)cc1	1.11%

Test: qHTS assay for measurement of the activity of small molecule inhibitors on Zika virus induced Caspase-3 activity in human iPSC derived neural progenitor cells (hNPCs) (AID 1224857); further: % of control where 0% means no effect; nearly all actives have a fitted effect of over 65% in size
Settings: hNPCs ZIKV-induced caspase-3/7, Caspase-Glo luminescence, 6 h; series mostly up to 45.7 µM; activity change, negative = inhibition: at the top concentration
Method in brief: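 Quantitative HTS format: human iPSC neural progenitors, 1 h compound pretreatment, ZIKV 2 FFU/cell for 6 h at 37 C. Percent inhibition derived from luminescent caspase-3/7 signal between uninfected and infected controls.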

Compound	activity change, negative = inhibition
CCN(CC)C(=O)N1CCN(C)CC1	-0.192%
CC(CCc1ccccc1)NCC(O)c1ccc(O)c(C(N)=O)c1 (centres undefined)	9.06%
N[C@@H](Cc1cnc[nH]1)C(=O)O	32.6%
CCCCCCCCCCOCC(O)CN (centres undefined)	-6.44%
O=C(COc1ccc(Cl)cc1)N1CCN(Cc2ccc3c(c2)OCO3)CC1	-5.49%
CC(=O)OCC(=O)NCCCOc1cccc(CN2CCCCC2)c1	1.66%
Cc1ccc(O)c2ncccc12	-3.77%
Cc1cc2c(cc1CC(=O)c1sccc1S(=O)(=O)Nc1onc(C)c1Cl)OCO2	-1.77%
COC(=O)C1=C(C)NC(C)=C(C(=O)O[C@@H]2CCCN(Cc3ccccc3)C2)[C@@H]1c1cccc([N+](=O)[O-])c1	-4.29%
N[C@H](CO)C(=O)O	34.7%
OC[C@H]1O[C@H](O[C@]2(CCl)O[C@H](CCl)[C@@H](O)[C@@H]2O)[C@H](O)[C@@H](O)[C@H]1Cl	-1.08%
CCCn1c(=O)[nH]c(=O)c2[nH]cnc21	-5.47%
C[N+]1(CCCCC[N+]2(C)CCCC2)CCCC1	-0.186%
CCCCc1nc(Cl)c(CO)n1Cc1ccc(-c2ccccc2-c2nn[nH]n2)cc1	0.346%
C=C1C(=C/C=C2\CCC[C@]3(C)[C@@H]([C@H](C)/C=C/[C@@H](O)C4CC4)CC[C@@H]23)C[C@@H](O)C[C@@H]1O	54.1%
C[C@@H]1C(=O)NC2=Nc3cccc(Cl)c3CN21	-13%
CC(C)COC(=O)OCN1C(=O)CN(CCN2CC(=O)N(COC(=O)OCC(C)C)C(=O)C2)CC1=O	-6.78%
Clc1ccc2c(c1)CCc1cccnc1C2=C1CCNCC1	192%

Compound	activity change, negative = inhibition
CC(C)C[C@H]1C(=O)N2CCC[C@H]2[C@]2(O)O[C@](NC(=O)[C@@H]3C=C4c5cccc6[nH]c(Br)c(c56)C[C@H]4N(C)C3)(C(C)C)C(=O)N12	17.8%
C[C@@H]1CN(CCCn2c3ccccc3c3ccccc32)C[C@H](C)N1	-0.754%
Cc1ccccc1C(=O)Nc1ccc(C(=O)N2CCCC(N(C)C)c3ccccc32)cc1 (centres undefined)	10.9%
CCCOC(C(=O)OC1CCN(C)CC1)(c1ccccc1)c1ccccc1	31.1%
C1CCc2nnnn2CC1	-5.03%
c1ccc(-c2ccc(C(c3ccccc3)n3ccnc3)cc2)cc1 (centres undefined)	8.41%
Nc1cc(Cl)c(NC2=NCCN2)c(Cl)c1	11.3%
CC(C)N=C(N)/N=C(\N)Nc1ccc(Cl)cc1	7.42%
CCN(CC)CCOc1ccc(C(O)(Cc2ccc(Cl)cc2)c2ccc(C)cc2)cc1 (centres undefined)	-3.03%
O=C1CCC(c2ccc(-n3ccnc3)cc2)=NN1	-19.5%
CC[C@H](C)C(=O)O[C@H]1CCC=C2C=C[C@H](C)[C@H](CC[C@@H]3C[C@@H](O)CC(=O)O3)[C@H]21	15.4%
CC(=O)O[C@H]1C[C@@H]2CC[C@@H]3[C@H](CC[C@@]4(C)[C@H]3C[C@H]([N+]3(C)CCCCC3)[C@@H]4OC(C)=O)[C@@]2(C)C[C@@H]1[N+]1(C)CCCCC1	-3.46%
CN1CCCC(CC2c3ccccc3Sc3ccccc32)C1 (centres undefined)	6.29%
CC1(C)CCC(NC(=O)[C@@H](N)CCC(=O)O)CC1	-8.46%
CCCCOc1ccc(C(=O)CCN2CCCCC2)cc1	40.4%
NC(=O)c1cc[n+](CC2=C(C(=O)[O-])N3C(=O)[C@@H](NC(=O)Cc4cccs4)[C@H]3SC2)cc1	-2.35%
O=C(CCN1CCC(c2ccccc2)C1)c1ccc2c(c1)OCCO2 (centres undefined)	-3.31%
CC(C)NC[C@@H](O)COc1cccc2ccccc12	1.94%

Test: qHTS assay for measurement of the activity of small molecule inhibitors on Zika virus induced Caspase-3 activity in human astrocytoma cells (AID 1224859);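 further: plate controls were ZIKV-infected untreated cells for no effect and uninfected cells for full effect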
Settings: SNB-19 ZIKV-induced caspase-3/7, luminescence, 6 h; series mostly up to 45.7 µM; activity change, negative = inhibition: at the top concentration
Method in brief: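 Readout is luminescence from Caspase-Glo 3/7 added after a 6 h ZIKV infection (2 FFU/cell) of compound-pretreated (1 h) SNB-19 cells; data expressed as % inhibition versus uninfected and infected wells.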

Compound	activity change, negative = inhibition
CCN(CC)C(=O)N1CCN(C)CC1	2.01%
CC(CCc1ccccc1)NCC(O)c1ccc(O)c(C(N)=O)c1 (centres undefined)	-3.43%
N[C@@H](Cc1cnc[nH]1)C(=O)O	7.2%
CCCCCCCCCCOCC(O)CN (centres undefined)	16.7%
O=C(COc1ccc(Cl)cc1)N1CCN(Cc2ccc3c(c2)OCO3)CC1	1.83%
CC(=O)OCC(=O)NCCCOc1cccc(CN2CCCCC2)c1	-8.39%
Cc1ccc(O)c2ncccc12	3.94%
Cc1cc2c(cc1CC(=O)c1sccc1S(=O)(=O)Nc1onc(C)c1Cl)OCO2	7.05%
COC(=O)C1=C(C)NC(C)=C(C(=O)O[C@@H]2CCCN(Cc3ccccc3)C2)[C@@H]1c1cccc([N+](=O)[O-])c1	7.74%
N[C@H](CO)C(=O)O	0.998%
CCCn1c(=O)[nH]c(=O)c2[nH]cnc21	13.9%
C[N+]1(CCCCC[N+]2(C)CCCC2)CCCC1	-2.46%
CCCCc1nc(Cl)c(CO)n1Cc1ccc(-c2ccccc2-c2nn[nH]n2)cc1	24.1%
C=C1C(=C/C=C2\CCC[C@]3(C)[C@@H]([C@H](C)/C=C/[C@@H](O)C4CC4)CC[C@@H]23)C[C@@H](O)C[C@@H]1O	11.2%
C[C@@H]1C(=O)NC2=Nc3cccc(Cl)c3CN21	-6.69%
CC(C)COC(=O)OCN1C(=O)CN(CCN2CC(=O)N(COC(=O)OCC(C)C)C(=O)C2)CC1=O	-10.2%
Clc1ccc2c(c1)CCc1cccnc1C2=C1CCNCC1	1.09%
CC(C)C[C@H]1C(=O)N2CCC[C@H]2[C@]2(O)O[C@](NC(=O)[C@@H]3C=C4c5cccc6[nH]c(Br)c(c56)C[C@H]4N(C)C3)(C(C)C)C(=O)N12	-2.51%

Compound	activity change, negative = inhibition
C[C@@H]1CN(CCCn2c3ccccc3c3ccccc32)C[C@H](C)N1	-6.28%
Cc1ccccc1C(=O)Nc1ccc(C(=O)N2CCCC(N(C)C)c3ccccc32)cc1 (centres undefined)	-4.51%
CCCOC(C(=O)OC1CCN(C)CC1)(c1ccccc1)c1ccccc1	-3.82%
C1CCc2nnnn2CC1	-23.7%
c1ccc(-c2ccc(C(c3ccccc3)n3ccnc3)cc2)cc1 (centres undefined)	6.57%
Nc1cc(Cl)c(NC2=NCCN2)c(Cl)c1	-2.59%
CC(C)N=C(N)/N=C(\N)Nc1ccc(Cl)cc1	-12.4%
CCN(CC)CCOc1ccc(C(O)(Cc2ccc(Cl)cc2)c2ccc(C)cc2)cc1 (centres undefined)	6.09%
O=C1CCC(c2ccc(-n3ccnc3)cc2)=NN1	-9.3%
CC[C@H](C)C(=O)O[C@H]1CCC=C2C=C[C@H](C)[C@H](CC[C@@H]3C[C@@H](O)CC(=O)O3)[C@H]21	1.86%
CC(=O)O[C@H]1C[C@@H]2CC[C@@H]3[C@H](CC[C@@]4(C)[C@H]3C[C@H]([N+]3(C)CCCCC3)[C@@H]4OC(C)=O)[C@@]2(C)C[C@@H]1[N+]1(C)CCCCC1	7.2%
CN1CCCC(CC2c3ccccc3Sc3ccccc32)C1 (centres undefined)	2.73%
CC1(C)CCC(NC(=O)[C@@H](N)CCC(=O)O)CC1	-4.3%
CCCCOc1ccc(C(=O)CCN2CCCCC2)cc1	1.44%
NC(=O)c1cc[n+](CC2=C(C(=O)[O-])N3C(=O)[C@@H](NC(=O)Cc4cccs4)[C@H]3SC2)cc1	-5.95%
O=C(CCN1CCC(c2ccccc2)C1)c1ccc2c(c1)OCCO2 (centres undefined)	9.85%
CC(C)NC[C@@H](O)COc1cccc2ccccc12	4.39%
